HT1080NT lethal – kills 2HG-producing HT-1080-NT fibrosarcoma cells. HT-1080-NT fibrosarcoma viability, CellTiter-Glo ATP luminescence, 48 h. Potency, µM (doses to about 46.1 µM), without a hit: top-dose activity, negative = less viability, most hits filed as cytotoxic. 360,000 tested, 1.6% active. AID 686970;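 further: NT is the 2HG producing partner of a matched IDH1 knockdown line; potency means the concentration at half of the fitted maximal effect; 0% = DMSO-treated cells and -100% = media-only wells without cells; nearly all actives have a fitted effect of over 55% in size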
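HT-1080-NT; 750 cells/well; 5% FBS RPMI; 48 h compound, 37 degrees C; CellTiter-Glo luminescence; curve fitting and curve-class assignment.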
KB-V1 cytotox – kills drug-selected multidrug resistant KB-V1 cells. 400,000 tested, 3.4% active. KB-V1 MDR cells viability, CellTiter-Glo, 72 h. Potency, µM (top dose mostly 46.1 µM), actives largely listed as cytotoxic. AID 1347076; further: potency means the concentration at half of the fitted maximal effect; nearly all actives have a fitted effect of over 60% in size
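qHTS viability screen in drug-selected KB-V1 MDR cells: 72 h compound treatment at 37 degrees C, ATP luminescence end point.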
KB-3-1 cytotox – KB-3-1 parental cell cytotoxicity | KB-3-1 viability, CellTiter-Glo ATP luminescence, 72 h | Potency, µM (doses to about 46.1 µM), hits mostly cytotoxic | 400,000 tested, 1.4% active; further: potency means the concentration at half of the fitted maximal effect; nearly all actives have a fitted effect of over 60% in size
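72 h, 37 °C compound treatment of KB-3-1 parental cells; CellTiter-Glo added, 10 min, luminescence read. Data corrected against DMSO-only plates and normalized before curve fitting.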
IL1B secr inh – inflammasome signaling inhibition, IL-1 beta readout; AID 743279; THP-1 LPS/ATP IL-1B secretion, AlphaLISA, 16 h; active compounds read low; activity change, % at 57.5 µM; 360,000 tested, 4.7% active; in the data active means activity change below about -50%; inconclusive means mostly about -30% to -49%
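THP-1 cells pretreated 1 hr with compounds (up to 57.5 uM final), then stimulated with LPS (250 ng/mL final) plus ATP (1.25 mM final); secreted IL-1B measured by AlphaLISA after 16 hr, decreased signal indicating inhibition.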
HT1080 IDH1KD tx – kills HT-1080 cells with IDH1 knockdown | HT-1080 IDH1 knockdown viability, ATP luminescence, 48 h | Potency, µM (top dose mostly 46.1 µM), inactives show top-dose activity, negative = toxicity, hits mostly cytotoxic | 360,000 tested, 2% active | AID 686971;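 further: potency means the concentration at half of the fitted maximal effect; 0% = DMSO wells and -100% = cell-free medium wells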
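Luminescent ATP read-out (CellTiter-Glo, 10 min at room temperature) after 48 h compound exposure at 37 °C gave viability of IDH1-knockdown HT-1080 cells. Activity was normalised to DMSO and cell-free wells, then fitted as concentration-response curves.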
Active calls of the source: *; i = inactive; u = inconclusive; x = no result given; [ ] = remark or other dose. Hits are enriched below; roughly 8.8% of the tested compounds scored in any of these assays. Unless noted, the call rests on the fitted dose curve; in most records, active means well fitted curve in the direction sought with a large enough effect; inconclusive means small, poorly fitted or top-dose-only effect, or another doubt; inactive means no such curve, though single readings can be large; an effect the other way counts as inactive or inconclusive. Unless noted, on the % scale 0 is the no-effect control and ±100 the full control effect.

SMILES | HT1080NT lethal | KB-V1 cytotox | KB-3-1 cytotox | IL1B secr inh | HT1080 IDH1KD tx
Cc1ccc(Oc2ncccc2C(=O)NCC(=O)O)cc1 | -1% | i | i | 10 | 12%
COc1ccc(/C=c2/sc3n(c2=O)C(c2ccccc2OC)C2=C(N=3)c3ccccc3CC2)cc1O (stereo not given) | u | u | u | -18 | 26µM*
O=C(c1cccc(Cl)c1)N1CCC(=O)N([C@H](COCc2cccc(Cl)c2)Cc2ccccc2)CC1 | u | u | u | u | 16µM*
CCOC(=O)C1=C(N)n2c(s/c(=C\c3ccco3)c2=O)=C(C(=O)OCC)C1c1ccco1 (stereo not given) | 16µM* | 4.6µM* | 16µM* | 8 | 7.9µM*
COc1cccc(/C=C/c2nc(S(=O)(=O)c3ccccc3)c(N(C)C)o2)c1 | 10% | i | i | u | 10%
Cc1ccc(OCc2nnc(SCC(=O)c3ccccc3)n2-c2ccccc2)cc1 | u | i | i | -56* | u
CCOC(=O)c1cc2c(ccn2C)n1CC(=O)N(Cc1ccccc1)c1ccc(F)cc1 | -23% | u | i | 8 | -2%
CCOc1ccccc1NC(=O)COC(=O)c1c(CC)noc1C | -16% | u | i | 11 | -5%
CCOC(=O)c1c2c3c(c(Cl)ccc3[nH]c1=O)C(=O)c1ccccc1-2 | 2% | i | i | -85* | -1%
O=C1N=C(N2CCOCC2)S/C1=C/c1ccc(-c2ccc(F)cc2)o1 | -29% | i | i | -23 | u
Cc1ccc(N(CC(=O)Nc2cccc(Cl)c2C)S(C)(=O)=O)cc1 | -1% | i | i | 3 | -8%
O=C(O)Cc1ccc(N2N=C(c3ccccc3)CC2=O)cc1 | 4% | i | i | -13 | 1%
CCOc1ccc(C(=O)NCC(=O)NCCSc2ccc(Br)cc2)cc1OCC | -6% | 3.7µM* | i | u | -7%
Cc1ccc(NC(=O)NCC(c2ccccc2)N(C)C)cc1 (stereo not given) | 17% | i | i | -4 | 12%
O=C(CSc1nc(Nc2ccccc2)nc(N2CCOCC2)n1)N1CCCC1 | -15% | u | i | -53* | -2%[9.24 µM]
COCCNc1c(-c2ccc(OC)c(OC)c2)nc2ccc(Cl)cn12 | -5% | i | i | u | 2%
CC1=C(C(=O)N2CCCCCC2)CC(CC(=O)NC2CCCC2)C(=O)N1Cc1ccc(C(C)(C)C)cc1 (stereo not given) | -5% | u | i | -73* | u
Cc1ccc(C)c(S(=O)(=O)N2CCCC2CNC(=O)C(=O)NCc2ccccc2)c1 (stereo not given) | 0% | 8.2µM* | i | 7 | 0%
Cc1ccccc1-c1nc(CN2CCC(C(=O)NCc3ccccc3Cl)CC2)c(C)o1 | x | i | i | x | x
O=C(O)/C=C\C(=O)NCc1cccnc1 | 15% | i | i | -10 | 0%
CCc1ccc2[nH]cc(S(=O)(=O)c3ccc(C)c(C)c3)c(=O)c2c1 | -2% | i | i | 1 | -5%
CCOc1cc2[nH]c(=S)n(Cc3ccc(C(=O)NCCN(CC)CC)cc3)c(=O)c2cc1OCC | u | i | i | -99* | u
Cn1c(=O)c2c(nc(NCc3ccc4c(c3)OCO4)n2Cc2ccccc2)n(C)c1=O | u | i | 23µM* | -29 | u
Clc1cccc(CNc2ccn3nc(-c4cccc(Cl)c4)cc3n2)c1 | u | i | i | -51* | u
COC(=O)c1ccc(/C=N/OCC(=O)NCc2ccc(F)cc2)cc1 | -6% | i | i | -1 | -12%
O=C1OC(/C=C/c2ccc(Cl)cc2Cl)=NC/1=C\c1cccs1 | 0% | i | i | -15 | -1%
COc1ccc(CNc2nc3c(c(=O)n(Cc4ccc(Br)cc4)c(=O)n3C)n2C)cc1 | u | 9.2µM* | u | 0 | u
COc1cc(C2C(C#N)=C(N)Oc3cc(N)ccc32)cc(OC)c1OC (stereo not given) | u | u | u | 14 | 0.58µM*
O=C(Nc1ccccc1Sc1ccccc1)c1ccccc1F | 4% | i | i | 3 | 3%
O=C(NCc1nnc2c3ccccc3c(-c3ccccc3)nn12)c1ccc(Cl)cc1 | -1% | u | i | -97* | 5%
